Compounds with a hit are over-represented: about 0.43% of the library has one in this group of screens.
GAA inh – inhibitors of human lysosomal alpha-glucosidase; hit rate 0.005% among 200,000; AID 1466; Potency, µM (titrated, usually from 76.9 µM), actives largely listed as inhibitors; purified human GAA, 4-MU-alpha-glucoside fluorescence; P10253
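qHTS format, compound range up to 77 uM. Human lysosomal enzyme at 4 nM, 400 uM 4-MU glucoside substrate, pH 5.0, 20 min room temperature; fluorescence after alkaline stop gives activity normalized to controls.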
GLA inh pH 4.5 – inhibitors of human alpha-galactosidase A at pH 4.5; purified enzyme, 4-MU-alpha-Gal fluorescence, pH 4.5; activity change, negative = inhibition, % at 105 µM; 230,000 tested, under 10 active
N370S GC – inhibits or activates N370S mutant glucocerebrosidase. Potency, µM (top dose mostly 59.4 µM), usual class: inhibitors. P04062. AID 2101. hit rate 0.092% among 330,000. N370S GC spleen homogenate, 4MU-glucoside fluorescence
aGal spleen mod – inhibits or activates alpha-galactosidase in human spleen homogenate. hit rate 0.008% among 240,000. Potency, µM (top dose mostly 80 µM), usual class: inhibitors. P06280. human spleen homogenate, 4MU-alpha-Gal fluorescence, 40 min
Target sequence (P06280 32-429 limits assumed): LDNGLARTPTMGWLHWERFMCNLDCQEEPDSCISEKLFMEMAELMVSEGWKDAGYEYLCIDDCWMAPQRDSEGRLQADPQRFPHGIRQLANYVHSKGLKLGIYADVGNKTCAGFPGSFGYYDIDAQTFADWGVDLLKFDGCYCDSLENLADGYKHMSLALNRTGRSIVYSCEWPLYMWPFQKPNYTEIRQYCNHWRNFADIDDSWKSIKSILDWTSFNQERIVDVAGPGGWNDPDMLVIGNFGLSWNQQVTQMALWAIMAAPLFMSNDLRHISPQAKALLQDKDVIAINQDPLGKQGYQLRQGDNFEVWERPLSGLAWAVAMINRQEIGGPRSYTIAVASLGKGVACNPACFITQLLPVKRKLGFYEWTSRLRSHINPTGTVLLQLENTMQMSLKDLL
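qHTS titration in buffer at pH 5.0. Alpha-galactosidase activity in spleen homogenate was measured via 4-methylumbelliferone release from 1 mM fluorogenic substrate after 40 min at 37C and a pH 10 stop. AC50 came from Hill fits of control-normalized data.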
GAA spleen mod – inhibits or activates alpha-glucosidase in human spleen homogenate | P10253 | human spleen homogenate, 4-MU-alpha-glucoside fluorescence | Potency, µM (doses to about 79.9 µM), hits mostly inhibitors | hit rate 0.006% among 240,000 | AID 2112
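Enzyme source: human spleen homogenate, 1 ug/well. Buffer 50 mM citric acid/K phosphate pH 5.0, 0.01% Tween-20. 4-MU-alpha-glucoside 1 mM; 37 C x 40 min; NaOH/glycine stop; fluorescence.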
GAA glycogen – alters human alpha-glucosidase cleavage of glycogen | recombinant GAA, glycogen substrate, Amplex Red glucose oxidase fluorescence | Potency, µM (top dose mostly 76.4 µM), usual class: inhibitors | hit rate 0.38% among 300,000 | AID 2100;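 note: the screen sought inhibitors and activators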
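Recombinant human enzyme (4 nM); glycogen substrate; 37 C, 40 min, pH 5.0. Readout: coupled glucose oxidase/Amplex Red fluorescence.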
Large screens that a line does not name were inactive; ! = not active in a repeat. Calls come from the whole dose curve; as a rule, active = well fitted curve in the direction sought with a large enough effect; inconclusive = small, poorly fitted or top-dose-only effect, or another doubt; inactive = no such curve, though single readings can be large; an effect the other way counts as inactive or inconclusive.

COC1C(O)COC1/C=C/c1ccccc1 (configuration not stated)	none (no result: GAA inh, GLA inh pH 4.5, GAA glycogen)
CCn1c(SCC(=O)c2ccc(O)c(O)c2)nnc1-c1ccccc1	GAA inh inconclusive, GAA glycogen 7.9µM
CCOc1ccc(C(C)=O)cc1COc1ccc(-c2nnco2)cc1	N370S GC 11µM (no result: GAA inh, GLA inh pH 4.5, aGal spleen mod, GAA spleen mod, GAA glycogen)
COc1cc(CN2CCN(C(=O)CC(C)C)CC2)cc(OC)c1O	GAA glycogen 39.8µM
O=[N+]([O-])c1ccc(N/N=C/c2c[nH]c3ccccc23)cc1	GAA glycogen 18µM (no result: N370S GC)
C/C(=N\Nc1ccc(Cl)cc1)c1ccccn1	GAA glycogen 7.08µM
N=C(N)S/C=C\C(=O)O	none (no result: GAA inh, GAA glycogen)
C=CCn1c(SCC(=O)c2ccc(O)c(O)c2)nnc1-c1ccccc1OC	GAA glycogen 18µM
COc1ccc(C2C=C3CN(C(=O)OC(C)(C)C)S(=O)(=O)C3CC2OC(=O)c2cccc(C)c2)cc1 (configuration not stated)	none (no result: GAA inh, GLA inh pH 4.5, GAA glycogen)
O=C(N/N=C1/C[C@@H](O)[C@@H](O)[C@@H]2[C@@H]3C(=O)N(C[C@@H]4CCCO4)C(=O)[C@H]3CC[C@H]12)OCc1ccccc1	none (no result: GAA inh, GLA inh pH 4.5, GAA glycogen)
O=c1oc2ccc(Cl)cc2nc1/C=C(\O)c1ccco1	GAA glycogen 7.08µM (no result: GAA inh)
Cc1ccc2oc(=O)c(/C=C(\O)c3cccs3)nc2c1	GAA glycogen 13µM (no result: GAA inh)
Cc1noc(C)c1-c1ccc2ncnc(NCc3cccn3C)c2c1	none (no result: GAA inh, GLA inh pH 4.5, GAA glycogen)
C/C(=N\N1CCN(C)CC1)c1ccc(Cl)c(Cl)c1	GAA glycogen 28.2µM
C[C@]12C[C@H](O)CC(CO)(CO)C1[C@H](O)C[C@@]13CC4[C@@H](CC12)[C@@]4(C)C3 (some centres not stated)	none (no result: GAA inh, GAA glycogen)
CCCNC(=S)Nc1ccc(Nc2ccccc2)cc1	GAA glycogen 16µM
CC1CCCC(NC(=O)c2ccncc2)C1C (configuration not stated)	none (no result: GAA inh, GLA inh pH 4.5, aGal spleen mod, GAA spleen mod)
COC(=O)C(N)Cc1ccc(O)cc1 (configuration not stated)	none
NC(N)=NCCC[C@H](NC(=O)CC1(CC(=O)N2CCN(C3c4ccccc4NC(=O)c4ccccc43)CC2)CCCC1)C(=O)NCCn1c(=O)n(-c2ccccc2)n(-c2ccccc2)c1=O (some centres not stated)	N370S GC 18µM (no result: GAA inh, GAA glycogen)
Cc1cccc(NC(=O)C(=O)NCC(c2cccnc2)N2CCOCC2)c1 (configuration not stated)	none (no result: GAA inh, GLA inh pH 4.5, N370S GC, aGal spleen mod, GAA spleen mod)
Cc1ccc(S(=O)(=O)N/N=C/c2cc([N+](=O)[O-])ccc2O)cc1[N+](=O)[O-]	none
CC(C)OCCCNc1nc(-c2ccccc2)nc2ccccc12	N370S GC 1.78µM (no result: GAA inh, GLA inh pH 4.5, aGal spleen mod, GAA spleen mod)
c1ccc(CCNc2nc(-c3ccncc3)nc3ccccc23)cc1	N370S GC 14.1µM (no result: GAA inh)
O=C(CCc1nnc2n(Cc3ccc(Cl)cc3)c(=O)c3ccccc3n12)N1CCN(c2ccccn2)CC1	none (no result: GAA inh, GLA inh pH 4.5, aGal spleen mod, GAA spleen mod, GAA glycogen)
Fc1ccc(N=Cc2ccc[nH]2)cc1	none (no result: GAA inh, GLA inh pH 4.5, aGal spleen mod, GAA spleen mod)
Cc1ccc(C(=S)N2CCN(Cc3ccccc3)CC2)cc1	none
Nc1ccc2nc(N3CCOCC3)sc2c1	GAA glycogen 6.3µM
Clc1ccccc1-c1nc(NCc2cccnc2)c2ccccc2n1	N370S GC 15.8µM (no result: GAA inh, GLA inh pH 4.5, GAA glycogen)
CCOc1ccccc1NC(=O)c1cn(C2CCCC2)c(=O)c2c1c1ccccc1n2C	none (no result: GAA inh, GLA inh pH 4.5, N370S GC, aGal spleen mod, GAA spleen mod)
Cc1cc(C)c(S(=O)(=O)Nc2ccc(O)cc2)cc1C	GAA glycogen 14µM
COc1cccc(Cn2c(C)c(CNCc3ccccc3Cl)c(C(=O)O)c2C)c1	none (no result: GAA inh, GLA inh pH 4.5, N370S GC, aGal spleen mod, GAA spleen mod)
COc1cccc([C@@H]2Oc3ccc(Br)cc3C[C@H]2O)c1	none (no result: GAA inh, GAA glycogen)
COc1cc(C2CC(=O)Oc3c2c(=O)[nH]c2ccccc32)cc(OC)c1OC (configuration not stated)	GAA glycogen 50.1µM (no result: GAA inh, GLA inh pH 4.5, N370S GC, aGal spleen mod, GAA spleen mod)
CCn1c(CN2CCCCC2)nc2cc(NC(=O)c3cccc([N+](=O)[O-])c3)ccc21	none (no result: GAA inh, GLA inh pH 4.5, N370S GC, aGal spleen mod, GAA spleen mod)
CCOCCCN(Cc1ccco1)C(=O)c1cc2c(s1)-c1c(C)cccc1OC2	none (no result: GAA inh, GLA inh pH 4.5, N370S GC, aGal spleen mod, GAA spleen mod)
S=C([S-])NCCNC(=S)[S-].[Zn+2]	none (no result: GAA inh, GLA inh pH 4.5, GAA glycogen)
Cc1ccccc1N=C1NC(=O)CC(c2ccccc2)S1 (configuration not stated)	GAA glycogen 11µM
O=C(NCCN1CCOCC1)c1ccc2c(c1)N(Cc1ccccc1F)C(=O)c1ccccc1S2	N370S GC 10µM
COc1ccc(N(CC(=O)Nc2cccc(C)c2C)S(=O)(=O)c2c(C)[nH]c(=O)[nH]c2=O)cc1	none (no result: GAA inh)
CC(=O)N(c1ccc(Cl)cc1)c1cn(C(C)=O)c2ccccc12	N370S GC 18µM
CCn1c(SCC(=O)c2ccc(O)c(O)c2)nnc1-c1ccccc1OC	GAA glycogen 25µM
CN[C@@H]1[C@H](O[C@@H]2O[C@H](C)[C@@](O)(CO)[C@H]2O[C@H]2[C@H](O)[C@H](O)[C@H](N=C(N)N)[C@@H](O)[C@@H]2N=C(N)N)O[C@@H](CO)[C@H](O)[C@H]1O	none (no result: GAA inh, GAA glycogen)
CC[C@H](C)[C@@H](NC(=O)O[C@@H]1C(=O)c2ccc(OC)cc2O[C@H]1c1cccc(C(F)(F)F)c1)C(=O)OC	none (no result: GAA inh, GAA glycogen)
COC(=O)C(N)Cc1ccc(O)c(O)c1 (configuration not stated)	GAA glycogen 3.14µM

Compound activity as filed in PubChem.
